The list is not random: actives were taken first. Their share in the collection is about 2.9%.
pPAFAH inh: inhibitors of human plasma PAF acetylhydrolase (pPAFAH) | inhibition, % at 3.39 µM | Q13093 | recombinant pPAFAH, FP-rhodamine probe fluorescence polarization | hit rate 1.5% among 330,000 | AID 463082;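 active = inhibition above the mean inhibition across the screen plus 3 SD, cut at about 25% in these data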;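 also: inhibitors block binding of the rhodamine activity-based probe so polarization drops; 0% = enzyme with DMSO and 100% = wells lacking pPAFAH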
PAFAH2 FP inh: PAFAH2 (human) inhibition | Q99487 | recombinant PAFAH2, FP-rhodamine activity probe, fluorescence polarization | inhibition, % at 3.39 µM | hit rate 0.99% among 340,000 | AID 492956;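 active = inhibition above the mean over all tested compounds plus 3 SD, cut at about 30% in these data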;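 also: inhibitors block probe labeling of enzyme so polarization drops; 0% = enzyme with DMSO and 100% = wells lacking PAFAH2 protein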
PAFAH1B3 FP inh: inhibitors of human PAFAH1B3; Q15102; recombinant PAFAH1B3, FP-rhodamine probe, fluorescence polarization; inhibition, % at 3.39 µM; hit rate 0.28% among 340,000;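 active = inhibition above the screen-wide average of all tested compounds plus 3 SD, cut at about 25% in these data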;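 also: 0% = enzyme with DMSO only and 100% = wells lacking PAFAH1B3 protein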
Target sequence (Q15102 whole entry, looked up): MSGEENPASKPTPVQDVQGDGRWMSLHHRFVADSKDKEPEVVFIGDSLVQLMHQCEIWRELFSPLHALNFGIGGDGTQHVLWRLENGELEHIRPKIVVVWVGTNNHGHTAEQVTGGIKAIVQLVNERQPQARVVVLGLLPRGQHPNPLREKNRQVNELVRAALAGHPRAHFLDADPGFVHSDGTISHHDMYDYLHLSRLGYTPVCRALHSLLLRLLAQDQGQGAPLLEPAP
Fam108B inh: Fam108B inhibition, counter-screen for RBBP9 inhibitors. recombinant Fam108B, FP-Rh probe fluorescence polarization. inhibition, % at 9.51 µM. hit rate 0.33% among 300,000. AID 1947;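 active = inhibition above the screen mean inhibition plus 3 SD, computed separately per campaign, cut at about 18% in these data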;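 also: inhibitors lower polarization as less probe binds the enzyme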
PME-1 primary: PME-1 (human) inhibition; Q9Y570; recombinant PME-1, FP-Rh probe fluorescence polarization; inhibition, % at 5.9 µM; hit rate 0.53% among 320,000; AID 2130;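 active = inhibition above the campaign mean of all compounds plus 3 SD, cut at about 26% in these data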;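 also: competitive labeling of PME-1 active site by serine hydrolase directed probe; 0% = PME-1 with DMSO and 100% = wells lacking PME-1 enzyme; inhibitors block probe labeling so polarization falls and inhibition rises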
PAFAH1B2 FP inh: blocks human PAF acetylhydrolase 1b catalytic subunit 2; hit rate 1.2% among 340,000; recombinant PAFAH1B2, FP-rhodamine activity probe, fluorescence polarization; P68402; inhibition, % at 3.39 µM;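 active = inhibition above the mean of all tested compounds plus 3 SD, cut at about 24% in these data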;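 also: 0% = enzyme with DMSO and 100% = wells lacking PAFAH1B2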
Target sequence (P68402 whole entry, looked up): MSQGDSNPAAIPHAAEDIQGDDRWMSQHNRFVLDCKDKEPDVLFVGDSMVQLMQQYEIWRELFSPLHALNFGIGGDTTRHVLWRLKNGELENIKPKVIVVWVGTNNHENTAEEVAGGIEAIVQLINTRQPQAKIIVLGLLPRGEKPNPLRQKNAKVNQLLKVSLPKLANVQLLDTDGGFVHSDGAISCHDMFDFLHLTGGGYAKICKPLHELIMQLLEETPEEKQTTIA
PAFAH2 confirm: confirmation of human PAFAH2 inhibitors; shares compounds with PAFAH2 FP inh; recombinant PAFAH2, FP-rhodamine activity probe, fluorescence polarization; inhibition, % at 3.39 µM; hit rate 65% among 2,300;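 active = mean inhibition over three repeats above a set limit taken from the earlier primary screen, cut at about 30% in these data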;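 also: inhibitor blocks binding of rhodamine activity probe so polarization falls; 0% = enzyme with DMSO and 100% = wells lacking PAFAH2 protein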
An asterisk follows results filed as active; x = no result given.

SMILES	pPAFAH inh	PAFAH2 FP inh	PAFAH1B3 FP inh	Fam108B inh	PME-1 primary	PAFAH1B2 FP inh	PAFAH2 confirm
COc1ccccc1/C=C/C(=O)OCC(=O)NCc1ccc2c(c1)OCO2	14	51*	6	x	x	5	33*
c1ccc(CNC2=NCCCCC2)cc1	-4	3	-7	10	0	-4	x
COc1ccc(C(=O)Oc2ccc(Br)cc2C(=S)N2CCOCC2)cc1	18	52*	8	5	-10	2	36*
CC(=O)Nc1ccc(C(=O)OCC(=O)NC2CCCCCCC2)cc1	-10	79*	16	6	6	8	75*
N#CC1(NC(=O)CSc2nncn2-c2ccccc2F)CCCC1	-2	6	6	x	-2	7	x
Cc1ccc(C(=O)OCC(=O)Nc2cc(S(C)(=O)=O)ccc2Cl)cc1S(=O)(=O)N1CCCCC1	20	64*	2	-4	9	-3	54*
COc1cccc(C(C(=O)NC2CCCCC2)N(C(=O)c2cccs2)c2ccc3c(c2)OCO3)c1 (stereo not given)	4	-2	-5	2	2	0	x
O=C(COC(=O)c1ccccc1)NC12CC3CC(CC(C3)C1)C2	5	79*	2	x	5	3	89*
CCc1ccc(S(=O)(=O)N/N=C\c2cn(CC(N)=O)c3ccccc23)cc1	x	7	16	x	x	17	x
COc1cccc(CN(C)C(=O)C2CSC3(C)CCC(=O)N23)c1OC (stereo not given)	0	0	0	x	3	-5	x
Cc1cccc(NC(=O)COC(=O)c2ccc(C)c(S(=O)(=O)N3CCCCC3)c2)c1	19	42*	4	x	2	5	38*
CCN(CC)CCCNC(=O)C1c2cc(OC)c(OC)cc2C(=O)N(C)C1c1cccs1 (stereo not given)	-1	9	1	-1	4	3	x
Cn1cccc1C(=O)OCC(=O)N1CCc2ccccc21	2	31*	0	x	x	5	18
CCNC(=S)Nc1cccc([N+](=O)[O-])c1	1	x	x	11	-1	x	x
CCOC(=O)C1(Cc2ccccc2)CCN(C2Cc3ccccc3C2)CC1	7	33*	5	-4	-3	0	8
Oc1ccc(/C=N/N=C/c2ccc(O)c(O)c2)cc1O	9	54*	-3	-9	-26	0	14
O=C(NC(=S)NNC(=O)[C@H]1C[C@@H]1c1ccccc1)c1ccc(F)cc1	0	1	1	2	-4	4	x
O=C(COC(=O)/C=C/c1ccco1)NCCc1ccccc1	5	32*	12	-4	-2	2	21
O=C(CBr)c1ccc([N+](=O)[O-])c(CS(=O)(=O)c2ccc(Cl)cc2)c1	6	5	7	-2	0	16	x
CC(=O)Nc1ccc(C(=O)OCC(=O)N(C)C2CCCCC2)cc1	-7	32*	-1	2	6	2	27
O=C(COC(=O)c1ccc(O)cc1)Nc1cc(C(F)(F)F)ccc1Cl	12	55*	5	-6	1	13	40*
O=c1oc(-c2ccco2)nc2sc3c(c12)CCCC3	3	72*	3	17	-7	4	63*
Cc1cc(NC(=O)CSc2nnc(-c3cccc(F)c3)n2N)no1	-7	5	11	x	-7	2	x
O=C(CSCc1nc2ccccc2[nH]1)N1CCN(c2cccc(Cl)c2)CC1	3	0	5	-6	1	17	x
CCOc1cc(C2NC(=O)NC(c3ccccc3)=C2C(C)=O)ccc1OC(C)=O (stereo not given)	-2	6	6	0	-1	1	x
SMILES	pPAFAH inh	PAFAH2 FP inh	PAFAH1B3 FP inh	Fam108B inh	PME-1 primary	PAFAH1B2 FP inh	PAFAH2 confirm
CN1CCN(S(=O)(=O)c2ccc(N3CCN(c4ccc(O)cc4)CC3)c([N+](=O)[O-])c2)CC1	4	4	-9	6	1	16	x
Cc1ccc(S(=O)(=O)/N=C2\C=C(NS(=O)(=O)c3ccccc3)C(=O)c3ccccc32)cc1	x	30*	3	x	x	3	14
O=C(COC(=O)c1ccco1)Nc1cc(S(=O)(=O)N2CCOCC2)ccc1Cl	0	58*	8	x	x	6	35*
COc1ccccc1NS(=O)(=O)c1ccc(O)c(C(=O)OCC(=O)N2CCc3ccccc32)c1	20	45*	1	-19	1	10	28
COc1ccc(C(=O)Nc2cc(Cl)ccc2OC(=O)c2ccc(OC)cc2)cc1	2	45*	3	-4	-1	0	35*
Cc1ccc(C(=O)OCC(=O)c2ccc(CC(=O)N3CCOCC3)s2)c(C)c1	x	7	5	x	x	-1	x
O=C(COC(=O)CCCN1C(=O)c2cccc3cccc(c23)C1=O)Nc1ccc(Cl)cc1	6	48*	-13	1	30*	0	29
CC(C)=CC(=O)OCC(=O)Nc1ccc(Cl)cc1	13	80*	4	-4	5	3	78*
Cc1ccc(S(=O)(=O)c2nc(S(C)(=O)=O)sc2N2CCC(O)CC2)cc1	0	4	-6	-1	0	-2	x
CC1(OC(=O)c2cccs2)C(=O)C=C2C=C(C3CC3)OC=C2C1=O (stereo not given)	17	7	-2	6	3	4	x
O=C(NN=Cc1ccc(F)cc1)c1ccccc1NS(=O)(=O)c1cccs1	19	15	7	x	x	5	x
Cc1cc(C)cc(NC(=O)COC(=O)c2cccc(S(=O)(=O)N3CCCCC3)c2)c1	9	65*	6	x	-10	-4	52*
COc1ccc(C(=O)OCn2nnc3ccccc3c2=O)cc1OC	3	36*	5	-5	0	-5	46*
CC(C)(C)Cc1nnc(NC(=O)c2ccco2)s1	2	7	-2	1	-15	3	x
CCCCOc1ccc(C(=O)OCC(=O)Nc2cc(C)c(C)cc2[N+](=O)[O-])cc1	5	12	1	0	-2	0	x
CCN(CC)S(=O)(=O)c1ccc2nc(CCl)[nH]c2c1	1	1	1	-3	2	-1	x
COc1ccccc1N1CCN(C(=O)c2ccc3c(=O)n(Cc4ccc5c(c4)OCO5)c(=O)[nH]c3c2)CC1	-5	1	1	0	-3	2	x
O=S(=O)(c1cnc[nH]1)N1CCc2ccccc21	2	-63	-24	-12	-4	-24	x
CC(=O)Nc1ccc(C(=O)OCC(=O)Nc2ccccc2F)cc1	-2	69*	1	2	-4	2	70*
Cc1ccc(C(=O)OCC(=O)NC(C)c2ccccc2)s1 (stereo not given)	13	78*	1	x	x	1	69*

High-throughput results deposited in PubChem BioAssay by The Scripps Research Institute Molecular Screening Center.
